ANO1 activ = activators or potentiators of mouse TMEM16A chloride channel; HEK293 TMEM16A/YFP-H148Q/I152L, iodide quench fluorescence; stronger effect = lower value; B-score at 10 µM; actives 0.3% (n = 340,000); AID 623877;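 active = fluorescence-ratio B-score plate-corrected deviation score at least 3 library SD below zero, with starting fluorescence score within 5 deviations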;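 note: channel opened by trigger with iodide after compound preincubation; score built on the fluorescence ratio of max minus min over baseline; more negative score means more quench and so TMEM16A activation or potentiation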
MPTP block = inhibitors of mitochondrial permeability transition pore; isolated mouse mitochondria, Ca2+ swelling absorbance, 30 min; inhibition, % at 10 µM; actives 1.4% (n = 360,000); AID 602449;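 active = inhibition of 50% or more, scaled per plate between neutral and stimulator controls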;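 note: 0% = DMSO wells given calcium and 100% = 1 mM EGTA wells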
TMEM16A inh = blocks the mouse calcium-activated chloride channel TMEM16A; normalized B-score (activity score, 25-100; higher = stronger inhibition) at 10 µM; actives 1.2% (n = 310,000); HEK293 TMEM16A/YFP iodide influx fluorescence, ionomycin;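 active = ratio plate-corrected score three or more library SD toward inhibition, starting fluorescence score within five deviations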;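 note: score derived from kinetic fluorescence span divided by baseline fluorescence per well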
CRFBP-R2 agonist = CRF-BP/CRF-R2 complex agonism; HEK293 CRF-R2/CRF-BP, calcium dye fluorescence (FLIPR); percent of saturating CRF peptide response; activation, % at 13.2 µM; actives 0.46% (n = 350,000); AID 588473;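 active = activation of at least 50%, plus an integration ratio under a set limit after plate pattern correction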;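 note: plate controls were neutral control wells without compound for no effect and CRF at EC100 for full effect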
CRFBP-R2 block = CRF-BP/CRF-R2 complex antagonism; HEK293 CRF-R2/CRF-BP, CRF-induced calcium fluorescence; inhibition, % at 11.8 µM; actives 0.59% (n = 350,000);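 active = inhibition of the ligand-induced calcium signal above about 50% at the single tested concentration, limit read from the data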
NR3A LBD binder = modulators (binders) of human NR3A ligand-binding domain; NR3A LBD differential scanning fluorimetry, Tm shift; 0% = protein alone, 100% = glycine-bound protein; Tm shift relative to glycine control, % at 25 µM; actives 2.5% (n = 340,000); AID 1259313;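 active = melting temperature shift of at least 10% of the positive control shift, at one fixed dose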
* marks the source's active call; other numbers are inactive results; i = inactive; · = not tested or not shown. Rows were chosen to be rich in hits. Some 5.1% of all compounds tested hit in one or more screens of this group.

SMILES | ANO1 activ | MPTP block | TMEM16A inh | CRFBP-R2 agonist | CRFBP-R2 block | NR3A LBD binder
O=C(Nc1ccc(F)cc1)Nc1sccc1-c1nc2ccccc2s1 | i | 44 | i | 3 | -17 | 31*
CC(=O)Nc1ccc(S(=O)(=O)Nc2nc3ccccc3nc2-n2ccc(=NC(=O)c3ccccc3)cc2)cc1 | i | 1 | i | 6 | 6 | 25*
CCCn1c(=NC(=O)c2ccncc2)c(C#N)cc2c(=O)n3cccc(C)c3nc21 | i | 1 | · | -1 | 5 | 1
CCc1ccccc1NC(=O)Nc1ccc2c(c1)OCO2 | i | 5 | i | -3 | 35 | 0
C[C@H](O)[C@H](O)[C@H]1CNc2nc(N)[nH]c(=O)c2N1 | i | 3 | i | -1 | 2 | 1
CCCS(=O)(=O)NC(=O)C1(C)CCCN(C(=O)c2ccc(C(=O)OC)cc2)C1 (stereo unspecified) | · | -1 | · | · | · | ·
CC1CC1c1ccc(/C=C(\C#N)C(=O)Nc2ccc(Cl)cc2)o1 (stereo unspecified) | i | 23 | i | 10 | -16 | -26
CCN1C(=O)[C@H]2[C@@H](c3ccc(-c4ccc(F)cc4)c(OC)c3)N[C@@](CC(C)C)(C(=O)OC)[C@H]2C1=O | · | · | i | · | · | ·
Cc1ccc(S(=O)(=O)c2ccc(Cl)cc2)cc1S(=O)(=O)N1CCOCC1 | i | 5 | 25* | -1 | -31 | 7
Cc1cc(C)c(S(=O)(=O)c2cccc(Br)c2C)c(=O)[nH]1 | i | 2 | i | 4 | -5 | -2
COc1ccc(NC(=O)COC(=O)CNC(=O)COc2ccccc2)cc1OC | i | 0 | · | -1 | -10 | 1
COc1cc(/C=C/C(=O)c2ccc3c(c2)OCO3)cc(Cl)c1O | i | 0 | i | 135* | -122 | -1
Cc1ccc(Oc2ncccc2/C=N/OCc2ccc(Cl)cc2Cl)cc1 | i | 0 | i | 3 | 6 | 14*
CC1=NN(C(=O)c2csc(C)c2)C(O)(C(F)(F)F)C1 (stereo unspecified) | i | -2 | i | -2 | -6 | 0
Fc1ccc(-c2csc3ncnc(N4CCc5ccccc5C4)c23)cc1 | i | 4 | i | 1 | 4 | 11*
CC1CCN(S(=O)(=O)c2cccc(C(=O)Nc3nncs3)c2)CC1 | i | 0 | i | -1 | -20 | 17*
COC(=O)c1ccc(NC(=O)c2ccc(NC(=O)c3ccco3)cc2)cc1 | i | 0 | i | 0 | 1 | 25*
COc1cc(/C=C(\C#N)C(=O)NCCc2ccccc2)cc(OC)c1O | i | -2 | i | 67* | -99 | 3
Cc1snc(S(=O)(=O)/C(C#N)=N\Nc2ccccc2)c1C#N | i | -20 | i | 1 | 21 | 3
Clc1cccc(-c2nnc(SC/C=C/c3ccccc3)n2Cc2ccco2)c1 | i | 0 | i | 9 | 60* | 5
CCOc1ncccc1C(=O)OCC(=O)N(CC(C)C)c1c(N)n(Cc2ccccc2)c(=O)[nH]c1=O | i | -1 | i | -1 | -6 | 0
CCCCc1nnc(SCC(=O)NC2CCCCC2)n1C | i | -2 | i | 1 | -5 | -3
COC(=O)c1ccc(N2CCN(S(=O)(=O)c3ccc(Br)cc3)CC2)c([N+](=O)[O-])c1 | i | 4 | i | -2 | 14 | 0
Cc1cc(NS(C)(=O)=O)c(=O)n(Cc2cccc(C(F)(F)F)c2)c1 | · | -1 | · | 2 | 1 | ·
O=C(NCCOc1ccc(F)cc1)c1ccccc1SCc1ccccc1 | i | 3 | 25* | -1 | -3 | -6
CCCOC(=O)c1ccc(Oc2cn[nH]c2-c2ccc(OC)cc2O)cc1 | i | -4 | i | 0 | -7 | 17*
O=C(O)CCC(=O)Nc1ccc(Br)c(Cl)c1 | i | 2 | i | -3 | 67* | 0
O=C(COC(=O)/C=C/c1cc(Br)ccc1F)Nc1ccc2[nH]c(=O)[nH]c2c1 | i | -2 | i | 0 | 20 | 10*
CCN(Cc1ccccc1)C(c1cccc(C#N)c1)c1nnnn1C(C)(C)C (stereo unspecified) | i | 1 | i | -1 | 89* | 3
COC(=O)Nc1nncs1 | i | 1 | i | -2 | 0 | 1

Source: PubChem BioAssay (several laboratories)
